# In the supplement of paper PMC10498489:
# About 330 (14%) of roughly 2,300 compounds showed activity. These entries were drawn from the full list. Unmarked numbers belong to inactive results.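 Rule for the calls: active = median modified Z-score above 1.96; inactive = 1.96 or below.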
# Test system: HepG2 Srxn1-GFP reporter cells (+30 nM CDDO-Me)
# Experiment: Srxn1-GFP intensity median modified Z-score relative to plate median; higher = stronger NRF2 / oxidative stress reporter activation, active = hit call of the paper
# Settings: 10 µM; exposure time: 24h
# How it was run: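 HepG2 Srxn1-GFP BAC reporter cells were seeded at 20,000 per well in 96-well plates and co-exposed for 24 h to compound at 10 μM and an NRF2 activator at 30 nM, with DMSO at ≤0.1%, in three replicate plates. Cells were fixed with formaldehyde, stained with Hoechst and imaged by confocal microscopy, and cytoplasmic GFP was measured per cell, with images holding under 100 cells discarded. The reported value is the median over replicates of each plate's modified Z-score of GFP intensity. For this score, scaling used 1.4826 × median absolute deviation.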
row,Compound,Srxn1-GFP intensity median modified Z-score
1,CC1(C)C2CCC1(CS(=O)(=O)O)C(=O)C2=Cc1ccc(C=C2C(=O)C3(CS(=O)(=O)O)CCC2C3(C)C)cc1 [euspeclibcmpd1829],1.49
2,COCCn1nc(C(=O)NC(C)c2cccc(Cl)c2)ccc1=O (stereo unspecified),1.38
3,CCc1cn(C2OCC(O)C2CO)c(=O)[nH]c1=O (stereo unspecified) [euspeclibcmpd543],-0.196
4,CC(C)=CCc1c(O)cc2oc(C)cc(=O)c2c1O [euspeclibcmpd1412],1.94
5,CC(C)c1c(C(=O)Nc2ccccc2)c(-c2ccccc2)c(-c2ccc(F)cc2)n1CC[C@@H](O)C[C@@H](O)CC(=O)O [euspeclibcmpd2076],0.0135
6,CC(=O)[C@@]1(O)CCC2C3=CC(Cl)=C4CC(=O)C5CC5[C@]4(C)C3CC[C@@]21C (stereo partly drawn) [euspeclibcmpd1156],-0.345
7,COC(=O)c1c(C)c2c(c(C)c1O)OC(=O)c1c(C)c(Cl)c(O)c(Cl)c1O2 [euspeclibcmpd1600],12.9 (active)
8,CN1C2CC[C@H]1C[C@@H](OC(=O)C(O)c1ccccc1)C2 (stereo partly drawn) [euspeclibcmpd2075],0.0546
9,COc1cc(-c2coc3cc(OC)c(OC)c(OC)c3c2=O)cc(OC)c1OC [euspeclibcmpd1402],-0.364
10,CC1(C)CC2C(=O)CCC3OC3(C)CCC21 (stereo unspecified) [euspeclibcmpd2011],-0.362
11,c1ccc2c(CC3=NCCN3)cccc2c1 [euspeclibcmpd204],-0.697
12,COc1cc(O)c(C(=O)C=Cc2ccc(O)c(OC)c2)c(OC)c1 [euspeclibcmpd2193],-0.497
13,CCCSc1ccc2[nH]c(=NC(=O)OC)[nH]c2c1 [euspeclibcmpd630],3.71 (active)
14,O=C(O)c1ccc(S(=O)(=O)N(Cl)Cl)cc1 [euspeclibcmpd144],-0.332
15,Cc1cnc(C(=O)O)c[n+]1[O-] [euspeclibcmpd1196],-0.419
16,COC(=O)C1=C2C(=O)CC(C)C2C(O[C@@H]2O[C@H](CO)[C@@H](O)[C@H](O)[C@H]2O)OC1 (stereo partly specified) [euspeclibcmpd2225],-0.236
17,COC(=O)C1CCN(C(=O)C(OC(=O)C2CCC(=O)NC2)C(C)C)CC1 (stereo unspecified),0.378
18,Cc1onc(-c2ccccc2)c1C(=O)NC1C(=O)N2C1SC(C)(C)C2C(=O)O (stereo unspecified) [euspeclibcmpd2397],-0.382
19,CCC(C(=O)O)c1ccccc1 (stereo not drawn) [euspeclibcmpd2274],-0.651
20,CC(=O)Oc1ccccc1C(=O)Oc1ccccc1C(=O)O [euspeclibcmpd1749],-0.327
21,COCCCCC(=NOCCN)c1ccc(C(F)(F)F)cc1 [euspeclibcmpd828],-0.302
22,CC12CCC3c4ccc(O)cc4CC(CCCCCCCCC[S+]([O-])CCCC(F)(F)C(F)(F)F)C3C1CCC2O (stereo unspecified) [euspeclibcmpd1981],-0.582

row,Compound,Srxn1-GFP intensity median modified Z-score
1,CO[C@@]1(NC(=O)CSCC#N)C(=O)N2C(C(=O)O)=C(CSc3nnnn3C)CSC21 (stereo partly specified) [euspeclibcmpd2252],1.04
2,CC(NS(=O)(=O)c1cccc(Cl)c1)C1CCCO1 (stereo unspecified),1.74
3,NC(=O)CN1CCCCCCC1=O,0.32
4,CC(C)CC1NC(=O)C(CCCN)NC(=O)C(C(C)C)NC(=O)C(Cc2ccc(O)cc2)NC(CCC(=O)O)C(=O)NC(CC(N)=O)C(=O)C(Cc2ccccc2)NC(=O)C(Cc2ccccc2)NC(=O)C2CCCN2C(=O)C(Cc2ccccc2)NC1=O (stereo unspecified) [euspeclibcmpd1841],2.86 (active)
5,CN(C)CCCN1c2ccccc2Sc2ccccc21 [euspeclibcmpd252],0.744
6,CC(=O)OCC[N+](C)(C)C [euspeclibcmpd13],-0.276
7,Cc1nc(COP(=O)(O)O)cc2c1[O][Mn][O]c1c(cc(COP(=O)(O)O)nc1C)CN(CC(=O)O)CCN(CC(=O)O)C2 [euspeclibcmpd2441],1.06
8,C[C@H]1O[C@H](OC[C@@H]2O[C@H](Oc3c(-c4ccc(OCCO)c(OCCO)c4)oc4cc(OCCO)cc(O)c4c3=O)[C@@H](O)[C@H](O)[C@H]2O)[C@@H](O)[C@@H](O)[C@@H]1O [euspeclibcmpd1205],-0.542
9,CC(C)=CCc1c2c(c3occ(-c4ccc(O)cc4)c(=O)c3c1O)C=CC(C)(C)O2 [euspeclibcmpd1709],1.14
10,CCCC[C@@H](CC)COC(=O)/C=C/c1ccc(OC)cc1 [euspeclibcmpd2186],1.35
11,CC[C@]1(O)CC2CN(CCc3c([nH]c4ccccc34)[C@@](C(=O)OC)(c3cc4c(cc3OC)N(C)[C@H]3[C@@](O)(C(=O)OC)[C@H](OC(C)=O)[C@]5(CC)C=CCN6CC[C@]43[C@@H]65)C2)C1 (stereo partly specified) [euspeclibcmpd320],25.8 (active)
12,CCC(C)C1NC(=O)C(CCN)NC(=O)C(NC(=O)C(CCN)NC(=O)C(NC(=O)C(CCN)NC(=O)CCCCC(C)C)C(C)O)CCNC(=O)C(C(C)O)NC(=O)C(CCN)NC(=O)C(CCN)NC(=O)C(C(C)CC)NC1=O (stereo not drawn) [euspeclibcmpd887],0.477
13,O=C(Oc1cccc2cccnc12)c1ccccc1Cl,1.65
14,C[C@H]1[C@H]2CCC3C4CC=C5C[C@@H](N(C)C)CC[C@]5(C)C4CC[C@@]32CN1C (stereo partly specified) [euspeclibcmpd1801],-0.317
15,c1coc(CN=c2[nH]cnc3[nH]cnc23)c1 [euspeclibcmpd1534],0.144
16,COc1ccc(CC(N)C(=O)N[C@@H]2[C@@H](CO)OC(n3cnc4c(N(C)C)ncnc43)[C@@H]2O)cc1 (stereo partly specified) [euspeclibcmpd2118],2.51 (active)
17,Oc1ccc(Cl)c2cccnc12 [euspeclibcmpd72],-1.02
18,O=C(OCC(=O)N1CCCC1)c1sc2cc(Cl)cc(Cl)c2c1Cl,0.374
19,Cc1ccsc1C=CC1=NCCCN1C [euspeclibcmpd638],0.449
20,CC1=CC(=O)c2ccccc2C1=O [euspeclibcmpd446],5.02 (active)
21,CC(C)(C)c1ccc(C(=O)N/N=C/c2ccc([N+](=O)[O-])o2)cc1,1.17
22,NCCc1cc[nH]n1 [euspeclibcmpd614],1.24

row,Compound,Srxn1-GFP intensity median modified Z-score
1,CC(=O)C1CCC2C3CC=C4CC(=O)CC[C@]4(C)C3CC[C@]12C (stereo partly drawn) [euspeclibcmpd251],2.27 (active)
2,O=C(Nc1nc(-c2ccc(F)c(F)c2)cs1)c1cc(F)c(F)cc1[N+](=O)[O-],0.285
3,CCCN1C(=O)/C(=C/c2ccc(-n3ccnc3)cc2)SC1=S,9.18 (active)
4,NC(CCC(=O)NC(CS)C(=O)NCC(=O)O)C(=O)O (stereo unspecified) [euspeclibcmpd132],1.19
5,CC(=O)C1CCC2C3CC(C)=C4CC(=O)CC[C@]4(C)C3[C@@H](O)C[C@]12C (stereo partly specified) [euspeclibcmpd179],-0.562
6,Cc1ccccc1-n1cnnc1SCC(=O)c1ccc2c(c1)OCCO2,1.22
7,COc1cc2occ(-c3ccccc3)c(=O)c2c(OC)c1C [euspeclibcmpd2367],3.02 (active)
8,CC=C(C1=CC(=O)C=CC1=O)c1ccccc1 [euspeclibcmpd1643],1.51
9,CC(C)(Oc1ccc(Cl)cc1)C(=O)O [euspeclibcmpd1029],-0.706
10,COc1cc(O)c2c(c1)C(=O)c1cc(C)cc(O)c1C2=O [euspeclibcmpd1472],0.0189
11,CN[C@H]1C[C@@H](N)[C@H](O)[C@@H](O[C@@H]2O[C@H](CO)[C@@H]3OC4(O[C@@H]3[C@@H]2O)O[C@H](C(N)CO)[C@H](O)[C@H](O)[C@H]4O)[C@@H]1O (stereo partly specified) [euspeclibcmpd1459],-0.136
12,CC(COc1ccccc1)N(CCCl)Cc1ccccc1 (stereo not drawn) [euspeclibcmpd203],3.84 (active)
13,Cc1cccc(Nc2ccccc2C(=O)OCC#N)c1C,0.491
14,N=c1c2ccccc2[nH]c2ccccc12 [euspeclibcmpd350],15 (active)
15,COc1cc(OC)c(C(=O)CCCN2CCCC2)c(OC)c1 [euspeclibcmpd1235],-0.587
16,COc1c2c(cc3occ(-c4ccc5c(c4)OCO5)c(=O)c13)OC(C)(C)C=C2 [euspeclibcmpd1957],7.5 (active)
17,Oc1cc2cc(CCN3CCN(c4nsc5ccccc45)CC3)c(Cl)cc2[nH]1 [euspeclibcmpd1992],-0.197
18,CCOC(=O)C(CCc1ccccc1)NC(C)C(=O)N1Cc2ccccc2CC1C(=O)O (stereo unspecified) [euspeclibcmpd521],0.162
19,CON=C(C(=O)NC1C(=O)N2C(C(=O)OC(C)OC(C)=O)=C(COC(N)=O)CSC12)c1ccco1 (stereo unspecified) [euspeclibcmpd658],0.198
20,Cc1ccc2[nH]c3c(c2c1)CC(Nc1ccc(CCC(=O)N2CCCC2)cc1)CC3 (stereo unspecified),4.66 (active)
21,CCC(C)[C@H]1O[C@]2(C=C[C@@H]1C)C[C@@H]1C[C@@H](C/C=C(\C)[C@@H](OC3C[C@H](OC)C(O[C@H]4C[C@H](OC)[C@@H](NC(C)=O)[C@H](C)O4)[C@H](C)O3)[C@@H](C)/C=C/C=C3\CO[C@@H]4[C@H](O)C(C)=CC(C(=O)O1)[C@]34O)O2 (stereo partly specified) [euspeclibcmpd495],0.588
22,CN(C)CCC=C1c2ccccc2CCc2ccccc21 [euspeclibcmpd21],0.287
